Experimental data from PubChem BioAssay (Tox21).
Inconclusive results are not listed. Calls of active or inactive are those of the source. The call rests on the fitted dose curve.

How the values were obtained:
[1] = molecular target: Acetylcholinesterase (Homo sapiens) (UniProt P22303); assay: Acetylcholinesterase (AChE) small molecule antagonists: enzyme-based qHTS assay (AID 1347397); settings: Potency: AChE enzyme activity inhibition; outcome: AChE enzyme activity inhibition; further: nearly all actives have a fitted effect of over 55% in size
Sequence of Acetylcholinesterase (Homo sapiens) (P22303 whole entry, looked up): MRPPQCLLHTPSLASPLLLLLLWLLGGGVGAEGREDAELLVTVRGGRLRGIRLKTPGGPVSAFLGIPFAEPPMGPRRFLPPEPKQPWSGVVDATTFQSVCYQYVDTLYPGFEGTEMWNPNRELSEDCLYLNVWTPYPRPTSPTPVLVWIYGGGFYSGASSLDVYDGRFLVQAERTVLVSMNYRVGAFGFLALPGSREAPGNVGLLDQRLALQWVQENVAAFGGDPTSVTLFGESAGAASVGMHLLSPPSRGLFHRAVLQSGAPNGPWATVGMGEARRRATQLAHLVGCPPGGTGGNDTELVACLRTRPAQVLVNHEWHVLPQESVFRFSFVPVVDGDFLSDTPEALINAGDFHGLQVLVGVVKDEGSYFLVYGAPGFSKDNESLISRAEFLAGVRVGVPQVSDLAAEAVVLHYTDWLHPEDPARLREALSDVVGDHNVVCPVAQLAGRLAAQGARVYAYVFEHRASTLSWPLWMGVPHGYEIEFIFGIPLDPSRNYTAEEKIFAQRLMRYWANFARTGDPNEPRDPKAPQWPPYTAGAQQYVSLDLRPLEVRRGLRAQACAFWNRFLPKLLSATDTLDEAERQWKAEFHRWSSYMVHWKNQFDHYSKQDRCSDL
In short: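 rhAChE 50 mU/mL (dispensed) + cpd or DMSO, 30 min RT; add DTNB/acetylthiocholine cocktail, 10 min RT; colorimetric thiocholine readout. qHTS, 1536-well format.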

[2] = molecular target: Acetylcholinesterase (Homo sapiens) (UniProt P22303); assay: Acetylcholinesterase (AChE) small molecule antagonists: fluorescence cell-based qHTS assay (AID 1347398); settings: Potency: AChE activity; outcome: AChE activity; further: nearly all actives have a fitted effect of over 50% in size
In short: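 Read-out is Thiolite Green fluorescence at Ex/Em = 490/520 nm, formed by reaction with thiocholine released when cellular AChE in SH-SY5Y cells hydrolyzes acetylthiocholine. Compounds were preincubated 30 min at 37 C before substrate.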

[3] = molecular target: Acetylcholinesterase (Homo sapiens) (UniProt P22303); assay: Acetylcholinesterase (AChE) small molecule antagonists: enzyme-based qHTS assay with human liver microsomes (AID 1347399); settings: Potency: qHTS inhibition; outcome: qHTS inhibition; further: nearly all actives have a fitted effect of over 60% in size
In short: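 Recombinant human AChE (50 mU/mL in the enzyme mix) and human liver microsomes (0.25 mg/mL final) were preincubated with compound and NADPH (0.25 mg/mL final) for 30 min at 37 C. Acetylthiocholine/DTNB was then added; thiocholine was read colorimetrically after 10 min at room temperature.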

Measured: Potency

COc1ccc(N=[N+]([O-])c2ccc(OC)cc2)cc1
inactive: all assays above

CC1(C)[C@H]2CC[C@]1(C)C(=O)C2
inactive: all assays above
